The values that follow come from the supplement of paper PMC9135407.

Molecules are shown by their SMILES. Several values for one entry are separate records, joined by “and”; a condition that tells them apart may be missing. Equal entries are not always repeated. Structures can show the parent of a compound that is named as a salt. About 620 (11%) of roughly 5,800 compounds showed activity. The full list was thinned out, with actives kept by preference. Unmarked numbers belong to inactive results.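 Rule for the calls: active = score above a cut-off or among the top three wells of a plate; in these data no inactive exceeds 0.85.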 A value given as a limit tells only on which side of the number the result lay.

The subject of the experiment is primary human hepatic stellate cells (donor 1). Put plainly: scaled lipid accumulation score (0 = DMSO-like, 1 = nortriptyline-like); higher = stronger HSC inactivation (lipid re-accumulation), active = hit call of the paper. Particulars: 48 h. As to the method: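 Primary lipid accumulation screen in primary human hepatic stellate cell myofibroblasts (donor 1, passage 8) in 384-well plates. 100 nL of library compound was pin-transferred into 30 µL medium in duplicate, and cells were treated for 48 h. The 'Scaled' score combines distance from plate baseline, toxicity and reproducibility penalties, and is normalised to nortriptyline (positive) and DMSO (negative) controls on each plate. A hit is defined as scaled >0.85 or among the top 3 wells per plate.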

The mark [1] stands for this setting: library stock concentration: 3.33 mM.
Where [2] appears, read: library stock concentration: 10 mM.
Where [3] appears, read: library stock concentration: 1 mM.
Setting [4] is: library stock concentration: 100 uM.
[5] abbreviates: library stock concentration: 80 uM.
The mark [6] stands for this setting: library stock concentration: 400 uM.
[7] abbreviates: library stock concentration: 2 mM.

For the molecule `N#Cc1c(O)c2c(-c3ccc(-c4ccccc4O)cc3)csc2[nH]c1=O`, the “scaled lipid accumulation score” value by setting is: under setting [1], 0.004; under setting [2], ≤ 0 and 0.001. Regarding `CC1(C)S[C@@H]2[C@H](NC(=O)COc3ccccc3)C(=O)N2[C@H]1C(=O)O` [Penicillin V], the “scaled lipid accumulation score” value under setting [2] is not above 0. Take `CC1(C)S[C@@H]2[C@H](NC(=O)COc3ccccc3)C(=O)N2[C@H]1C(=O)O` [Penicillin v potassium]: the “scaled lipid accumulation score” value reads like this: (library stock concentration: 5.1 mM) 0.003; under setting [2], not above 0.

For the molecule `Cc1ccc(Sc2cncc3sc(C(N)=O)cc23)cc1`, the “scaled lipid accumulation score” value is, setting by setting: under setting [1], 0.183; under setting [2], 0.478 and 0.373. On to `CCOC(=O)CCC(=O)O[C@H]1[C@H](O[C@@H]2[C@@H](C)[C@H](O[C@H]3C[C@@](C)(OC)[C@@H](O)[C@H](C)O3)[C@@H](C)C(=O)O[C@H](CC)[C@@](C)(O)[C@H](O)[C@@H](C)C(=O)[C@H](C)C[C@@]2(C)O)O[C@H](C)C[C@@H]1N(C)C` [Eryped], for which the “scaled lipid accumulation score” value under setting [2] was not above 0. Consider `CCOC(=O)CCC(=O)O[C@H]1[C@H](O[C@@H]2[C@@H](C)[C@H](O[C@H]3C[C@@](C)(OC)[C@@H](O)[C@H](C)O3)[C@@H](C)C(=O)O[C@H](CC)[C@@](C)(O)[C@H](O)[C@@H](C)C(=O)[C@H](C)C[C@@]2(C)O)O[C@H](C)C[C@@H]1N(C)C` [Erythromycin ethylsuccinate], for which the “scaled lipid accumulation score” value is not above -0.001 (library stock concentration: 2.3 mM) and not above 0 under setting [2]. Consider `Nc1c2c(nc3ccccc13)CCCC2O` (stereo not given) [Hydroxytacrine maleate], for which the “scaled lipid accumulation score” value (library stock concentration: 9.3 mM) was not above -0.006 and the “scaled lipid accumulation score” value under setting [2] is 0.056. Regarding `Nc1c2c(nc3ccccc13)CCCC2` [9-Amino-1,2,3,4-tetrahydroacridine hydrochloride], under setting [2], the “scaled lipid accumulation score” value is 0.401. Consider `Nc1c2c(nc3ccccc13)CCCC2` [Tacrine (hydrochloride)], for which, under setting [3], the “scaled lipid accumulation score” value is 0.026. Take `Cl.Cl.c1ccc2c(NCCCCCCCNc3c4c(nc5ccccc35)CCCC4)c3c(nc2c1)CCCC3` [bis(7)-Tacrine]: the “scaled lipid accumulation score” value under setting [3] was 1.11 (active). Turning to `Nc1c2c(nc3ccccc13)CCCC2` [Tacrine hydrochloride], the “scaled lipid accumulation score” value under setting [2] was 0.064. As to `Nc1c2c(nc3ccccc13)CCCC2`, for the setting “library stock concentration: 9.7 mM”, the “scaled lipid accumulation score” value was 0.039.

As for `CCCCCC(=O)CC[C@H]1C=CC(=O)[C@@H]1C/C=C\CCCC(=O)O` [13,14-dihydro-15-keto Prostaglandin A2], the “scaled lipid accumulation score” value under setting [3] is not above 0. The same measure, in the same setting: next, `CCCCC[C@H](O)/C=C/[C@H]1C2CC(CO2)[C@@H]1C/C=C/CCCC(=O)O` (stereo not given in full): not above 0.

In the case of `CCCCC[C@](C)(O)/C=C/[C@@H]1[C@@H](C/C=C\CCCC(=O)O)[C@@H](O)C[C@H]1O` [15(S)-15-methyl Prostaglandin F2.alpha.], the “scaled lipid accumulation score” value under setting [3] is not above 0. With `CCCCC/C=C\C/C=C\CC1OC1C/C=C\CCCC(=O)O` (stereo not given) [8,9-Epoxyeicosatrienoic acid], the “scaled lipid accumulation score” value under setting [4] was not above -0.021.

As to `CNC(=O)c1cc(Oc2ccc(NC(=O)Nc3ccc(Cl)c(C(F)(F)F)c3)c(F)c2)ccn1` [Regorafenib (BAY 73-4506)], the “scaled lipid accumulation score” value is, setting by setting: under setting [1], not above 0; under setting [2], not above 0. In the case of `CNC(=O)c1cc(Oc2ccc(NC(=O)Nc3ccc(Cl)c(C(F)(F)F)c3)cc2)ccn1` [Sorafenib (Nexavar, BAY43-9006) (10 mM)], the “scaled lipid accumulation score” value under setting [2] is 1.21 (active). `CNC(=O)c1cc(Oc2ccc(NC(=O)Nc3ccc(Cl)c(C(F)(F)F)c3)cc2)ccn1` [Sorafenib]: the “scaled lipid accumulation score” value was not above 0 under setting [1] and not above 0 under setting [2].

Turning to `CNC(=O)c1cc(Oc2ccc(NC(=O)Nc3ccc(Cl)c(C(F)(F)F)c3)cc2)ccn1`, the “scaled lipid accumulation score” value by setting is: under setting [5], 0.04; under setting [6], 0.075; under setting [7], not above 0; under setting [2], 0.672. On to `CNC(=O)c1cc(Oc2ccc(NC(=O)Nc3ccc(Cl)c(C(F)(F)F)c3)cc2)ccn1` [Sorafenib Tosylate], for which the “scaled lipid accumulation score” value under setting [1] is 0.005 and the “scaled lipid accumulation score” value under setting [2] is not above 0. Take `CNC(=O)c1cc(Oc2ccc(NC(=O)Nc3ccc(Cl)c(C(F)(F)F)c3)cc2)ccn1` [Sorafenib  (Nexavar, BAY43-9006) (2 mM)]: the “scaled lipid accumulation score” value under setting [7] was 0.299. In the case of `CNC(=O)c1cc(Oc2ccc(NC(=O)Nc3ccc(Cl)c(C(F)(F)F)c3)cc2)ccn1` [Sorafenib  (Nexavar, BAY43-9006) (0.4 mM)], the “scaled lipid accumulation score” value under setting [6] is 0.021.

Turning to `CNC(=O)c1cc(Oc2ccc(NC(=O)Nc3ccc(Cl)c(C(F)(F)F)c3)c(F)c2)ccn1` [Regorafenib], the “scaled lipid accumulation score” value runs as follows: under setting [5], not above -0.016; under setting [6], 0.033; under setting [7], not above -0.016; under setting [2], not above -0.016. Turning to `CC1(C(=O)O)NCCc2cc(O)c(O)cc21` (stereo not given) [Salsolinol-1-carboxylic acid], the “scaled lipid accumulation score” value under setting [2] was 0.05. Still for that read-out and setting: next, `NC/C=C/C(=O)O` [(E)-4-amino-2-butenoic acid]: not above 0. Take `CCn1cc(-c2ccnc3[nH]c(-c4cccc(CN(C)C)c4)cc23)c(-c2ccc(NC(=O)N(C)C)cc2)n1` [listing 1 of 2 here]: the “scaled lipid accumulation score” value runs as follows: under setting [5], not above 0; under setting [6], not above 0; under setting [7], 0.222.

For the molecule `CN(C)C(=O)Nc1cccc(-c2ccc(N(C)C)cc2)c1` [Atglistatin], the “scaled lipid accumulation score” value by setting is: under setting [1], 0.012; under setting [2], 0.076. On to `CCn1cc(-c2ccnc3[nH]c(-c4cccc(CN(C)C)c4)cc23)c(-c2ccc(NC(=O)N(C)C)cc2)n1` [listing 2 of 2 here], for which the “scaled lipid accumulation score” value under setting [2] is 0.863 (active). On to `NCCNCCNCCN` [Trientine hydrochloride], for which the “scaled lipid accumulation score” value (library stock concentration: 9.1 mM) is not above 0.

On to `CC(=O)Oc1ccc2c(c1)CC[C@@H]1[C@@H]2CC[C@]2(C)[C@@H](OC(C)=O)CC[C@@H]12` [Estradiol diacetate], for which the “scaled lipid accumulation score” value under setting [2] is not above 0. `N#C[C@@H]1C[C@@H]2C[C@@H]2N1C(=O)[C@@H](N)C12CC3CC(CC(O)(C3)C1)C2` [Saxagliptin]: the “scaled lipid accumulation score” value under setting [1] was not above 0 and the “scaled lipid accumulation score” value under setting [2] was not above 0.

As to `N#C[C@@H]1C[C@@H]2C[C@@H]2N1C(=O)[C@@H](N)C12CC3CC(CC(O)(C3)C1)C2`, the “scaled lipid accumulation score” value under setting [2] was not above 0. As for `O=C(O)CCC/C=C\C[C@H]1C(=O)C[C@@H](O)[C@@H]1/C=C/[C@@H](O)Cc1ccccc1` [16-phenyl tetranor Prostaglandin E2], the “scaled lipid accumulation score” value under setting [3] is not above 0. Take `CCCCn1c(=O)c2[nH]c(C34CC5CC(CC3C5)C4)nc2n(CCCO)c1=O`: the “scaled lipid accumulation score” value under setting [2] was not above -0.001. Regarding `CN1CCN2c3ccccc3Cc3ccccc3C2C1` (stereo not given) [Mianserin hcl], the “scaled lipid accumulation score” value (library stock concentration: 7.6 mM) is 0.348.

As to `CN1CCN2c3ccccc3Cc3ccccc3C2C1` (stereo not given) [Mianserin hydrochloride], the “scaled lipid accumulation score” value is, setting by setting: (library stock concentration: 6.6 mM) 0.236; under setting [2], 0.398.

For the molecule `CN1CCN2c3ncccc3Cc3ccccc3C2C1` (stereo not given) [Mirtazapine], the “scaled lipid accumulation score” value is, setting by setting: under setting [1], not above 0; under setting [2], 0.104. In the case of `CN1CCN2c3ccccc3Cc3ccccc3C2C1` (stereo not given) [Mianserine hydrochloride], the “scaled lipid accumulation score” value is 0.681.

`CN1CCN2c3ncccc3Cc3ccccc3C2C1` (stereo not given) [mirtazapine]: the “scaled lipid accumulation score” value under setting [2] is 0.317. The same measure, in the same setting: next, `CN1CCN2c3ncccc3Cc3ccccc3C2C1` (stereo not given): 0.409; `CN1CCN2c3ccccc3Cc3ccccc3C2C1.Cl` (stereo not given) [Mianserin hydrochloride]: 0.869 (active). Consider `CN1CCN2c3ccccc3Cc3ccccc3C2C1` (stereo not given) [Mianserin HCl], for which the “scaled lipid accumulation score” value by setting is: under setting [1], 0.172; under setting [2], 0.188. On to `CN1CCN2c3ncccc3Cc3ccccc3C2C1` (stereo not given) [Mirtazepine], for which the “scaled lipid accumulation score” value under setting [2] was 0.053. As for `Cc1c(C)c2c(c(C)c1O)CC[C@@](C)(CCC[C@H](C)CCC[C@H](C)CCCC(C)C)O2` (racemic) [Tocopherol (R,S)], the “scaled lipid accumulation score” value was not above 0. `CN1CCN(c2c(F)cc3c(=O)c(C(=O)O)cn(CCF)c3c2F)CC1` [Fleroxacin]: the “scaled lipid accumulation score” value (library stock concentration: 5.4 mM) is not above 0. For `CCCCCC(=O)/C=C/C=C\C/C=C\C/C=C\CCCC(=O)O` [15-Ketoicosatetraenoic acid], the “scaled lipid accumulation score” value under setting [4] was not above -0.021. Regarding `COc1ccc(CNC(=O)Nc2ncc([N+](=O)[O-])s2)cc1` [listing 1 of 2 here], the “scaled lipid accumulation score” value under setting [1] is 0.006.

In the case of `COc1ccc(CNC(=O)Nc2ncc([N+](=O)[O-])s2)cc1` [GSK-3b Inhibitor VIII], the “scaled lipid accumulation score” value under setting [1] is not above 0.

In the case of `COc1ccc(CNC(=O)Nc2ncc([N+](=O)[O-])s2)cc1` [listing 2 of 2 here], under setting [2], the “scaled lipid accumulation score” value is 0.864 (active). As to `CC(=O)Nc1ncc([N+](=O)[O-])s1`, under setting [2], the “scaled lipid accumulation score” value was not above 0.

`CC(=O)Nc1ncc([N+](=O)[O-])s1` [Nithiamide]: the “scaled lipid accumulation score” value is, setting by setting: under setting [1], not above 0; under setting [2], not above -0.001. In the case of `O=C(c1ccccc1)c1ccc(N2CCOCC2)cc1O` [DNA-PK Inhibitor V], the “scaled lipid accumulation score” value under setting [1] is not above 0. As for `CCCCC(C)(C)[C@H](O)/C=C/[C@H]1C(=O)C[C@H](O)[C@@H]1C/C=C\CCCC(=O)O` [16,16-dimethyl Prostaglandin D2], the “scaled lipid accumulation score” value under setting [3] was not above 0.

`O=C1NC(=O)[C@@H](c2cn3c4c(cccc24)CCC3)[C@@H]1c1c[nH]c2ccccc12` [Tivantinib]: the “scaled lipid accumulation score” value was not above -0.009 under setting [5], 0.071 under setting [6], not above -0.009 under setting [7] and 0.169 under setting [2]. Take `CCCCCC(=O)CC[C@H]1C(=O)C[C@H](O)[C@@H]1C/C=C\CCCC(=O)O` [13,14-dihydro-15-keto Prostaglandin D2]: the “scaled lipid accumulation score” value under setting [3] is not above 0. With `C=CC(=O)Nc1cc(Nc2nccc(-c3cn(C)c4ccccc34)n2)c(OC)cc1N(C)CCN(C)C` [listing 1 of 3 here], under setting [2], the “scaled lipid accumulation score” value is not above 0. Turning to `C=CC(=O)Nc1cc(Nc2nccc(-c3cn(C)c4ccccc34)n2)c(OC)cc1N(C)CCN(C)C` [listing 2 of 3 here], the “scaled lipid accumulation score” value under setting [1] is 0.983 (active). With `C=CC(=O)Nc1cccc(Nc2nc(Nc3ccc(NC4CN(CCF)C4)cc3OC)ncc2C(F)(F)F)c1`, the “scaled lipid accumulation score” value under setting [1] is not above -0.009 and the “scaled lipid accumulation score” value under setting [2] is 0.811. The corresponding values for `COc1cc(N2CCN(C)CC2)ccc1Nc1nccc(-c2cn(C)c3cnccc23)n1` are not above -0.009 and 0.446. Regarding `C=CC(=O)Nc1cc(Nc2nccc(-c3cn(C)c4ccccc34)n2)c(OC)cc1N(C)CCN(C)C` [listing 3 of 3 here], the “scaled lipid accumulation score” value under setting [7] is 1.01 (active). With `C=CC(=O)Nc1cccc(Nc2nc(Nc3ccc(N4CCN(C(C)=O)CC4)cc3OC)ncc2C(F)(F)F)c1`, the “scaled lipid accumulation score” value was not above -0.009 under setting [1] and 0.063 under setting [2].
